Source: PubChem
FLuc inh = qHTS Assay for Inhibitors of Firefly Luciferase | Luciferin 4-monooxygenase (Photinus pyralis), P08659 | purified firefly luciferase, luminescence, 8 min | Potency, µM (highest dose often 57.1 µM), without a hit: top-dose activity change, negative = inhibition, most hits filed as inhibitors | actives 2.2% (n = 72,000); also: % is scaled to controls: 0 for no effect and ±100 for the full control effect; nearly all actives have a fitted effect of over 40% in size
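Here, luciferase activity is measured as luminescence following an 8 min room-temperature reaction at 10 uM ATP, pH 7.2. Every library sample is titrated.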
Bst PK mod = Pyruvate Kinase; Potency, µM; actives 1.2% (n = 51,000); purified pyruvate kinase, luminescence ATP production; ribose 5-phosphate activator present at AC10; in the data active = potency below about 11 µM; inconclusive = mostly about 12 µM to 25 µM;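 the screen sought inhibitors and activators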;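 also: scaled between full activation by ribose 5 phosphate and full inhibition by luteolin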
TSHR ag = qHTS Assay for Agonists of the Thyroid Stimulating Hormone Receptor; Thyrotropin receptor (Homo sapiens), P16473; HEK293-CNG-TSHR cells (CNG channel as cAMP sensor), membrane potential dye, cAMP; actives 0.48% (n = 73,000); Potency, µM (highest dose often 57.1 µM), inactives show at the highest dose activation, usual class: activators; active = well fitted activation curve with a large enough effect in the main read-out, with a control signal flat, not every such curve was filed as active; inconclusive = small, poorly fitted or top-dose-only effect, or a change in a side signal; inactive = no such curve, though single readings can be large or run the other way; % of control where 0% means no effect;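 also: the control signal comes from parental cells without the receptor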
Target sequence (P16473 whole entry, looked up): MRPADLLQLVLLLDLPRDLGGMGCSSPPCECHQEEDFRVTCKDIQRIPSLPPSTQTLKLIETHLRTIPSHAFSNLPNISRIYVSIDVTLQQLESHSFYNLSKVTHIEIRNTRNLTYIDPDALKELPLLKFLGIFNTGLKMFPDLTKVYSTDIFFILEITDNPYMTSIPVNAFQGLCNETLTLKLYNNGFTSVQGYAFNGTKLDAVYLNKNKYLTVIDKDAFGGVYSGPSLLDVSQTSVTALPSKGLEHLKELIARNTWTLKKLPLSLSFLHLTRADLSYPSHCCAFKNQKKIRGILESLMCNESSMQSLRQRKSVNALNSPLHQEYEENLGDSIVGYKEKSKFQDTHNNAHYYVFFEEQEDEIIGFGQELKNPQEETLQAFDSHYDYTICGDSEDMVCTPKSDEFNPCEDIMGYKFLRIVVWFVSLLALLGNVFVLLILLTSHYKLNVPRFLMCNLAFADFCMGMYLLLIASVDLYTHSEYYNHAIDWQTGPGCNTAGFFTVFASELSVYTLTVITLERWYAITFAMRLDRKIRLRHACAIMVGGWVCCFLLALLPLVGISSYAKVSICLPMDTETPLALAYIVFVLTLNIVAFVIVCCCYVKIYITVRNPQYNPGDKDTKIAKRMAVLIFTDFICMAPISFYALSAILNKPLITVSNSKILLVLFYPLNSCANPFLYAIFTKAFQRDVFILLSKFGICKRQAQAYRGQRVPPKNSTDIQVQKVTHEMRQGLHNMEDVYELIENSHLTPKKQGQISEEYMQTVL
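HEK 293 cells stably expressing TSHR and a cAMP-gated CNG channel; parental CNG-only cells as counterscreen. Cells preloaded 60 min with membrane potential dye plus 100 uM RO 20-1724, then compound 30 min; fluorescence read at 590 nm.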
HEK293 cAMP ctrl = qHTS Assay for Agonists of the Thyroid Stimulating Hormone Receptor: Activators of Intracellular cAMP Concentrations in Parental HEK 293 | parental HEK293 CNG cAMP sensor, membrane potential fluorescence | Potency, µM (series often up to 57.1 µM), for the others: at the highest dose activation, most hits filed as activators | actives 2.5% (n = 73,000) | AID 938, 2007; also: % of control where 0% means no effect; nearly all actives have a fitted effect of over 55% in size
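Parental HEK 293 cells stably expressing a modified CNG channel (no TSHR) report cAMP rise as membrane depolarization. Membrane potential dye with 100 uM RO 20-1724 was loaded for 60 min at room temperature, then compound added for 30 min; fluorescence read at 590 nm.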
GBA mod = Glucocerebrosidase. Lysosomal acid glucosylceramidase (Homo sapiens), P04062. purified enzyme, resorufin glucoside fluorescence (screen aimed at inhibitors), 20 min. Potency, µM. actives 1.1% (n = 48,000). AID 360, 2006; in the data active = potency below about 15 µM; inconclusive = mostly about 16 µM to 33 µM;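 also: the screen sought inhibitors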
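Wild-type enzyme at 0.2 nM final in 50mM citric acid/KH2PO4, 10mM sodium taurocholate, 0.01% tween-20, pH 5.9, with resorufin beta-D-glucopyranoside at 30 uM final. Compounds titrated, 20 min at RT, red fluorescence read; AC50 from titration.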
Numbers without * were called inactive; i = inactive; ? = inconclusive; / = not tested or not shown; [ ] = dose if it differs, or a comment. Compounds with a hit are over-represented: about 5.8% of the library has one in this group of screens. Unless noted, calls follow the shape of the dose curve; as a rule, active = well fitted curve in the direction sought with a large enough effect; inconclusive = small, poorly fitted or top-dose-only effect, or another doubt; inactive = no such curve, though single readings can be large; an effect the other way counts as inactive or inconclusive. Potency is read from the fitted curve at half-maximal effect.

SMILES	FLuc inh	Bst PK mod	TSHR ag	HEK293 cAMP ctrl	GBA mod
Cc1c(N=C/C=C/c2ccccc2)c(=O)n(-c2ccccc2)n1C	-5%	/	/	6%	/
Cc1cc2nc(-c3cccnc3SCC(=O)NCc3ccco3)[nH]c2cc1C	4µM*	3.9*	4%	18%	>77
CCOC(=O)c1c(-c2ccc(C)o2)csc1NC(=O)CSc1nnc(C)s1	-4%	>57	?	32µM*	>77
N#Cc1c(N2CCN(C(=O)c3ccco3)CC2)nc(-c2ccccc2)c2c1CCCC2	-1%	/	?	16µM*	/
O=C(O)C1CCN(c2nc(-c3ccccc3)nc3c2oc2ccccc23)CC1	1%	7.4*	10%	-20%	i
CC1(C)CNC(=O)c2sc(N3CCCCC3)nc2C1	2µM*	>57	?	20µM*	>77
Cc1occc1-c1nnc(SCC(=O)Nc2nccs2)n1CCc1ccccc1	2%	>57	?	?	>77
CCn1c(SCC(=O)c2ccc(Cl)cc2)nnc1-c1ccoc1C	-5%	>57	?	25µM*	>77
C/C(CC/C(C)=N/O)=N/O	1%[11.4 µM]	/	-2%[11.4 µM]	6%[11.4 µM]	/
CCOC(=O)c1cnc(SCc2ccccc2)nc1N	16µM*	/	/	17%	>77
c1cn(CCCNc2ncnc3sc4c(c23)CCC4)cn1	0%	/	7%	9%	/
COc1ccccc1-c1ccc2ncnc(NCCNC(C)=O)c2c1	1%[2.29 µM]	/	?	?	/
OCCN1CCN(c2nc(-c3ccccc3)nc3c2oc2ccccc23)CC1	3%	6*	/	-2%	i
Cc1cccc(CNc2ncncc2-c2cccc(NS(C)(=O)=O)c2)c1	1%[2.29 µM]	/	?	?	/
Cn1c(=O)c(-c2ccc(F)cc2)nc2cnc(OCc3ccccc3)nc21	1%[11.4 µM]	/	12%	2%	/
Brc1ccc(-c2nc(-c3ccccn3)no2)o1	3.2µM*	/	20%	9%	/
CC(C)Sc1nc2c(c(=O)[nH]c(=O)n2C)n1CCc1ccccc1	1%	>57	/	25%	>77
Cc1cccc(Nc2nnc(SCc3cn4ccsc4n3)s2)c1	32µM*	>57	23%	19%	>77
Cc1ccc2[nH]c(C(=O)O)c(-c3ccccc3)c2c1	-1%	>57	11%	-23%	>77
COc1cc(NC(=O)C2COc3ccccc3O2)c(OC)cc1Cl (stereo not given)	0%	>57	?	16µM*	>77
COc1ccc(Oc2ncc3nc(-c4ccc(F)cc4)c(=O)n(Cc4cccs4)c3n2)cc1	-1%[11.4 µM]	/	4%	9%[2.29 µM]	/
C/C(NC(=O)c1ccccc1)=C1/C(=O)CC2C1C2(C)C (stereo not given)	-8%	/	?	4µM*	/
O=C(CCC1CCCCC1)Nc1c2c(nn1-c1ccc(F)cc1)CS(=O)(=O)C2	-3%	>57	?	3.2µM*	>77
Cc1ccc(S(=O)(=O)NCc2ccco2)cc1C	0%	/	3%	-2%	/
CC(=O)C1=C(O)C=C(c2ccco2)CC1c1ccco1 (stereo not given)	1%	>57	?	16µM*	>77
SMILES	FLuc inh	Bst PK mod	TSHR ag	HEK293 cAMP ctrl	GBA mod
CN(C)S(=O)(=O)c1ccc2nc(NC(=O)c3cccnc3)sc2c1	13µM*	i	?	?	>77
Clc1ccc(-c2nc(-c3ccccn3)no2)cc1Cl	3.2µM*	/	-3%[11.4 µM]	2%[11.4 µM]	/
COC(=O)c1ccc(OCC2c3cc(OC)c(OC)cc3CCN2C(=O)c2ccco2)cc1 (stereo not given)	4%	>57	32µM*	28%	>77
COCC(C)NC(=O)c1noc2c1CCc1cc(OC)ccc1-2 (stereo not given)	?	/	2%	-3%	>77
COCCNc1nc(C)nc2c1nc(-c1ccccc1)n2CCN(C)C	/	/	6%	8%	/
CC1CCCN(c2nc3ccsc3c(=O)s2)C1 (stereo not given)	-6%	/	?	25µM*	>77
CSc1nc(N(CCO)CCO)c2sc3nc(-c4ccco4)c4c(c3c2n1)CCC4	-1%	>57	?	25µM*	>77
Cc1ccc(N2C(=O)c3n[nH]c(C)c3C2c2ccco2)cc1 (stereo not given)	16µM*	/	?	?	>77
N#Cc1nc(-c2ccc(OCc3ccccc3Cl)cc2)oc1NCCCn1ccnc1	0%	2.6*	-8%	-19%	?
Cn1cc(-c2nc3cnc(N4CCNCC4)nc3n(Cc3ccc(F)cc3)c2=O)c2ccccc21	1%[11.4 µM]	/	-18%	-15%	/
Cc1ccccc1NC(=O)c1ccccc1O	-5%	>57	6%	8%	?
COC(=O)[C@@]1(Cc2ccccc2)C=C[C@@H](C)N1C(=O)c1ccccc1	/	/	?	32µM*	/
CN1C[C@H](c2ccccc2)C(O)([C@]2(c3ccccc3)CN(C)C[C@@H](c3ccccc3)C2=O)[C@H](c2ccccc2)C1 (stereo not given in full)	0%[11.4 µM]	/	0%[11.4 µM]	5%[11.4 µM]	/
COc1ccc(Oc2ncc3nc(-c4ccc(OC)cc4)c(=O)n(C4CC4)c3n2)cc1	2%[11.4 µM]	/	3%	13%	/
COc1ccc2c(c1OC)C(=O)N1c3ccccc3COC21 (stereo not given)	10µM*	?	13%	26%	>77
CCc1ccc(NC(=O)c2cc(CC(C)C)on2)cc1	-14%	/	6%	6%	/
CCN(c1ccccc1)c1cc(C)nc2nc(C)nn12	0%	/	19%	0%	/
COc1ccc(-c2nc(C#N)c(N3CC(C)OC(C)C3)o2)cc1OC (stereo not given)	2%	>57	/	-20%	>77
CCn1c(-c2ccco2)nc2ccccc21	-24%	/	4%	14%	>77
O=C(NCCCNC(=O)c1cccs1)c1cccs1	-1%	/	4%	1%	/
N[C@@H](Cn1cc(I)c(=O)n(Cc2ccc(C(=O)O)cc2)c1=O)C(=O)O	3%	/	?	?	/
CO[Si](CCCNCCC[Si](OC)(OC)OC)(OC)OC	/	/	-11%	13%	/
Cc1cccc(/N=C/c2c(O)[nH]c3ccccc23)n1	4µM*	/	19%	-3%	/
CN(Cc1ccco1)c1ncnc2ccc(-c3cccc(C#N)c3)cc12	1%[2.29 µM]	/	16%	13%	/
N#Cc1nc(-c2ccc(OCc3ccc(Cl)cc3)cc2)oc1N1CCC(C(N)=O)CC1	0%	0.078*	4%	6%	>77
COc1cc(C(=O)Nc2ccc3c(c2)OCCO3)ccc1OC(F)F	16µM*	?	?	?	>77
Fc1ccc(Cn2nnc(-c3ccc(CN4CCOCC4)cc3)n2)cc1	-1%	>11	10%	24%	/
Cc1sc(N)c(C(=O)c2cccc(C(F)(F)F)c2)c1C	2%	/	-7%	0%	/
O=C(OCc1nc2ccccc2s1)c1ccc(Br)s1	-4%	>57	?	?	>77
